Laboratory results taken from PMC4336329 (PLoS ONE, 2015).
Hit rate of the full screen: of about 310,000 compounds, about 14,000 (4.5%) showed an effect of 50% or more. The effect is printed as a negative number. The sample as a whole holds a higher share of strong results than the screen did.

What follows are compounds tested against human ether-à-go-go-related gene (hERG) potassium channel (human, UniProt Q12809) (assay: primary screen, population patch clamp on CHO cells stably expressing hERG; higher = less effect of the substance).
Sequence of human ether-à-go-go-related gene (hERG) potassium channel (Q12809 whole entry, looked up): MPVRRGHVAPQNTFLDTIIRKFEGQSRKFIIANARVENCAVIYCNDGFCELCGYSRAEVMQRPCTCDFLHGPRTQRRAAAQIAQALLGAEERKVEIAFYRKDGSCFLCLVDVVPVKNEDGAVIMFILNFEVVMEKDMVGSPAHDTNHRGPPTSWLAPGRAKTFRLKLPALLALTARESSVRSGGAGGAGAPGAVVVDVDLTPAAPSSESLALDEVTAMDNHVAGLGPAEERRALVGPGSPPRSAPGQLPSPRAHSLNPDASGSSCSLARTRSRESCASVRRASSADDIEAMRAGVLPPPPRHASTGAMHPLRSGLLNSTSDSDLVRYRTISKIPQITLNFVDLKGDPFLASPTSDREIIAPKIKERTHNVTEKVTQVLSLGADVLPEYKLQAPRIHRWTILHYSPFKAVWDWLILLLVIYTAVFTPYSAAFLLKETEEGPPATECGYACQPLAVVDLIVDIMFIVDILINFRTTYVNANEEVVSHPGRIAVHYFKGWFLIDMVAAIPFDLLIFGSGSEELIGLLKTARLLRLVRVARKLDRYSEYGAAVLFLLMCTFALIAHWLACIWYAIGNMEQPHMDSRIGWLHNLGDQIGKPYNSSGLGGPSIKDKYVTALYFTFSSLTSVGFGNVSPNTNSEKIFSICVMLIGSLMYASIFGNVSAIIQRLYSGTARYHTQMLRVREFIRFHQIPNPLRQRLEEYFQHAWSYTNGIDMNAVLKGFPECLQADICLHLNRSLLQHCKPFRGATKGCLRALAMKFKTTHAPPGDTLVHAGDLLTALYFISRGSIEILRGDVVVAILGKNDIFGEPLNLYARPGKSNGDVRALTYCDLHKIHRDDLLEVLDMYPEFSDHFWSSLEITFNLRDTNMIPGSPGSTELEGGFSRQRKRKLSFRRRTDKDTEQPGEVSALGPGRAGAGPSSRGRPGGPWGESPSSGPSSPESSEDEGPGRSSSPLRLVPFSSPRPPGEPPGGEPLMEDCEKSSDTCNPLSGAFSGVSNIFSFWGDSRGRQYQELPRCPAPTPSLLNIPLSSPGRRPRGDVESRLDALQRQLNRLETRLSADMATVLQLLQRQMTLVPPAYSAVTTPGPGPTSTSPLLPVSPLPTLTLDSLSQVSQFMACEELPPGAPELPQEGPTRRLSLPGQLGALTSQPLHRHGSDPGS
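Note: peak tail current of the secondary pulse compared with the same well before compound.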

| Compound | hERG current change (%, negative = inhibition) at 10uM [%] |
| --- | --- |
| [N-]=[N+]=CC(=O)OC[C@H](N)C(=O)O | 10.8 |
| CC(C)n1cc([C@@H]2C[C@H]3CN(Cc4cccc(Cl)c4)C(=O)[C@]34CCCN24)cn1 | -33.7 |
| COc1ccc2c(c1)C=C(CN1CCN(Cc3ccccc3C)C(CCO)C1)CO2 (centres unmarked) | -25.6 |
| CCn1c2ccccc2c2cc(NC(=O)COC(=O)c3cc(OC)c(OC)cc3OC)ccc21 | -3.41 |
| COc1ccc(CCNC(=S)NCCc2ccc(OC)c(OC)c2)cc1OC | 5.11 |
| O=[N+]([O-])c1ccc(Oc2ccc(S(=O)(=O)N3CCOCC3)cc2)cc1 | -63.4 |
| CC(NC(=O)CSc1nnc(CC(=O)Nc2ccc(Cl)c(Cl)c2)n1C)c1ccccc1 (centres unmarked) | 4.55 |
| O=C(Nc1cccc(-n2cnnn2)c1)c1ccco1 | -0.205 |
| CN1CCN(C2CCCCC2NS(=O)(=O)c2ccc(Cl)cc2)CC1 (centres unmarked) | -29.8 |
| Cl.O=C(Cc1ccccc1)NC1CCN(Cc2ccccc2)CC1 | 1.21 |
| CCNC(=O)COC(=O)c1cc(-c2ccccc2)nn1-c1ccccc1 | -61.8 |
| O=CN1CC(=O)N(c2ccccc2)c2c([nH]c3ccccc23)C1 | -23.2 |
| COc1ccc(CN2CCC(C(=O)N3CCCC(C)C3)CC2)cc1OC.O=C(O)C(=O)O (centres unmarked) | -19.2 |
| CCCCCCCN1C/C=C\C(c2ccc(OC)cc2)N(Cc2ccc(F)cc2)C(=O)[C@H]1Cc1ccccc1 (some centres unmarked) | 8.55 |
| COc1cc(O)c(C(CC(=O)N2CCCC(C)C2)c2ccc3c(c2)OCO3)c(OC)c1 (centres unmarked) | -5.66 |
| CCOC(=O)C1(CCOc2ccccc2)CCN(CC=C(C)C)CC1 | -50.2 |
| COc1ccc(C2=NO[C@@H]3C(=O)N(Cc4ccccc4)C(=O)[C@H]23)cc1OC | -1.95 |
| Cc1ccc2cc3cc(C(=O)NCCCN4CC(C)CC(C)C4)oc3nc2c1 (centres unmarked) | -62.9 |
| COc1ccc(S(=O)(=O)N2CCN(C(C)C(=O)Nc3ccc(C(C)C)cc3)CC2)cc1 (centres unmarked) | -20.6 |
| OCC1CO1 (centres unmarked) | 15.8 |
| Cc1ccc2c(c1)nnn2C1CCN(CC(=O)N2CCN(c3ccc(F)cc3)CC2)CC1 | -70.3 |
| CN(C)c1ccc(C(=S)Nc2ccccc2)cc1 | 12.5 |
| O=C(Cn1cc2c(n1)CCCC2)NC1CCN(Cc2ccccc2)CC1 | -8.32 |

| Compound | hERG current change (%, negative = inhibition) at 10uM [%] |
| --- | --- |
| COc1cc2c(cc1OC)C(c1ccc(Br)cc1)N(C(=O)c1ccccc1C(=O)O)CC2 (centres unmarked) | 9.72 |
| CCOC(=O)C1(CCCc2ccccc2)CCN(C(=O)c2cncs2)CC1 | -55 |
| O=C(NNC(=O)c1ccccc1Br)c1cccc(Cl)c1 | -7.94 |
| O=C(c1ccccc1)N1CCN(c2ncnc3sc4c(c23)CCC4)CC1 | -56 |
| NC(=O)COC(=O)c1ccc(Cl)c(S(=O)(=O)N2CCCCCC2)c1 | -4.36 |
| O=C(C1CCC1)N1CCN(c2ccnc3cc(Cl)ccc23)CC1 | -71.4 |
| CCOC(=O)c1c(CN(CC)CC)n(-c2ccccc2)c2ccc(O)cc12 | -66.7 |
| Cc1ccc(S(=O)(=O)NCc2ccco2)c(C)c1C | -4.4 |
| CN(C)C(=O)N1CCC(C(=O)NCc2ccc3c(c2)OCO3)CC1 | 5.54 |
| O=C(O)C(=O)O.O=C(c1ccncc1)N1CCN(C2CCCCC2)CC1 | -23.4 |
| CC(C)(C)Nc1nc(-c2ccccn2)nc2ccccc12 | -69.8 |
| CC(=O)c1ccc(OCCCN2CCCCC2)cc1.O=C(O)C(=O)O | -22.2 |
| Brc1cccc(OCCCCn2cncn2)c1 | 11.2 |
| O=C(CCN1C(=O)/C(=C/c2ccccc2Cl)SC1=S)NNC(=O)c1ccccc1O | -6.37 |
| O=C(/C=C\c1ccc(-c2cccc([N+](=O)[O-])c2)o1)N1CCOCC1 | -10.2 |
| COc1ccc(NC(=S)N2CCC(N(C)CCN3CCOCC3)CC2)cc1Cl | -26.8 |
| Cc1cccc(CCN(Cc2cc3cccc(C)c3[nH]c2=O)C(=O)N2CCOCC2)c1 | -29.4 |
| Cc1cccc(CN2C3=NCCCN3c3ccccc32)c1.Cl | -57.4 |
| CCCCCn1c(=O)[nH]c2cc(C(=O)NCCN3CCCCC3C)ccc2c1=O (centres unmarked) | -15.9 |
| CCOc1cc2[nH]c(=O)n(CCCC(=O)NCc3ccc(OC)cc3)c(=O)c2cc1OCC | 8.71 |
| O=[N+]([O-])c1ccc(/C=N/Nc2nc(N3CCCCC3)nc(N3CCCCC3)n2)o1 | -18.1 |
| N#Cc1nc(Cc2cccc3ccccc23)oc1NCCCN1CCOCC1 | -26.3 |
| CCn1c(=O)cc(SCC(=O)N2CCCCC2)c2ccccc21 | -7.44 |

| Compound | hERG current change (%, negative = inhibition) at 10uM [%] |
| --- | --- |
| CCN(CC)S(=O)(=O)c1ccc(S(=O)(=O)N2CCN(C(=O)c3ccco3)CC2)cc1 | 4.56 |
| O=C(NCC1CC1)c1onc(CSc2ccncc2)c1C(=O)NCC1CC1 | -11.9 |
| Cc1ccc(Cn2ccc(NC(=O)c3cc(-c4ccc(Cl)cc4)on3)n2)cc1 | 17.3 |
| COc1cc(O)c(C(CCN2CCOCC2)c2ccc3c(c2)OCO3)c(OC)c1 (centres unmarked) | -59.5 |
| O=C(COc1ccc(Cl)cc1)Nc1ccc(CN2CCOCC2)cc1 | -39.6 |
| O=C(c1ccco1)N1CCN(c2cc(N3CCOCC3)c(F)cc2[N+](=O)[O-])CC1 | -49.6 |
| COc1ccc2[nH]c(=O)c(CN(Cc3ccccc3)Cc3nnnn3CC3CCCO3)cc2c1 (centres unmarked) | -4.75 |
| O=C1NC(=O)[C@]2(Cc3ccccc3N3CCN(c4ccccc4)CC32)C(=O)N1c1ccccc1 (some centres unmarked) | -7.93 |
| O=C(COc1ccccc1)NC1CCCCCCC1 | -4.51 |
| CC1Oc2cc3c(-c4c(O)cc(O)c5c(O)c6c(cc45)OC(C)C(C)C6=O)c(O)cc(O)c3c(O)c2C(=O)C1C (centres unmarked) | 10.8 |
| Cc1c(NC(=O)C2Cc3ccccc3CN2C(=O)c2ccco2)c(=O)n(-c2ccccc2)n1C (centres unmarked) | -13.7 |
| Cc1ccccc1-n1nc(C)c2cc(C(=O)NCc3cccnc3)sc21 | -31 |
| O=C1CC[C@@H](CN(Cc2ccccn2)Cc2nc(-c3ccc(C(F)(F)F)cc3)no2)N1 | -62.7 |
| Cc1cccc2nc(CSCc3ccco3)cn12 | -2.01 |
| COc1ccccc1N1CCN(C2CCN(C(=O)c3cc(OC)c(OC)c(OC)c3)CC2)CC1 | -23.1 |
| N=c1c(S(=O)(=O)c2ccc(Cl)cc2)cc2c(=O)n3ccccc3nc2n1CC1CCCO1 (centres unmarked) | -13.3 |
| COc1ccc(NC(=O)CSc2nc3ccccc3c(=O)n2CCNC(C)=O)cc1 | -73.6 |
| O=C(NC(=S)Nc1ccccc1F)c1ccc(Br)o1 | 8.98 |
| OCC1(Cc2ccccc2Cl)CCN(C/C=C/c2ccccc2)CC1 | -68.4 |
| NC(=O)C1(S(=O)(=O)c2ccccc2)CCCCC1 | 13.2 |
| COc1ccc(C(=O)N/C(=C\c2ccc(Cl)cc2)C(=O)NCC2CCCO2)cc1 (centres unmarked) | -38 |
| Cc1ccc(S(=O)(=O)NCc2ccc(C(=O)N3CCN(c4ccccc4)CC3)cc2)cc1 | -18.6 |
| COc1ccc(CCN(C)CCC(=O)Nc2cc(C)ccc2C)cc1OC | -55.6 |

| Compound | hERG current change (%, negative = inhibition) at 10uM [%] |
| --- | --- |
| COc1ccc(NC(=O)c2ccc3c(c2)OCCO3)cc1OC | 9.47 |
| O=C(Nn1c(-c2ccc(Br)cc2)nc2ccccc2c1=O)c1ccncc1 | 20.2 |
| C/C(=N\NC(N)=S)C1(C)CCCCC1 | 9.27 |
| Cc1n[nH]c(=O)nc1N1CCc2ccccc2C1 | 4.47 |
| CC(Oc1ccccc1)c1nnc(N)s1 (centres unmarked) | -1.12 |
| O=C(CN1C(=O)C2CC=CCC2C1=O)Nc1nnc(C2CC2)s1 (centres unmarked) | 6.01 |
| COCCn1c(CN2CCN(c3ccccc3)CC2)nc2c1c(=O)n(C)c(=O)n2C | -13.8 |
| CCCN1Cc2cccc(C(=O)NC(CC(=O)OCC)c3ccc(OC(C)C)cc3)c2C1=O (centres unmarked) | -37.6 |
| Cc1cccc(NC(=O)CSc2nc(COc3ccccc3)nc3ccccc23)c1C | 13.5 |
| O=C1N(Cc2cccnc2)C[C@@H]2C[C@@H](c3ccccc3C#Cc3ccccc3)N3CCC[C@@]123 | -69.5 |
| CCOc1cc(N2CCOCC2)c(OCC)cc1NC(=O)c1nc2nc(C)cc(C)n2n1 | 18.4 |
| COc1ccc(CNCCNC(=O)c2nonc2N)cc1OC.Cl | -24.8 |
| Cc1ccc(C(=O)NCCNC(=O)c2ccccc2)cc1 | 8.24 |
| Cc1cccc(OCCCC(=O)NNC(=O)c2ccc(F)cc2)c1 | -7.21 |
| O=C(N/N=C/C=C\c1ccco1)c1cccnc1 | 8.4 |
| C=CCn1cc(C(=O)NCCCOC)c(=O)c2cc(S(=O)(=O)N3CCC(C)CC3)ccc21 | -32.9 |
| CCn1c(SCC(=O)Nc2nc(-c3ccccc3)cs2)nnc1-c1ccccc1O | -20.8 |
| COc1ccc(S(=O)(=O)N2CCOCC2)cc1NC(=O)c1ccc2c(c1)OCO2 | 12.6 |
| Cc1ccc(NCC(=O)N=Nc2c(O)[nH]c3ccc([N+](=O)[O-])cc23)cc1 | -5.06 |
| CC(NC(=O)c1cnccn1)c1ccc(S(N)(=O)=O)cc1 (centres unmarked) | -2.33 |
| Nc1ccc2nc(SCC(=O)N3CCOCC3)sc2c1 | 17 |
| CC(=O)C(=Nc1cccc(Cl)c1)NNc1ccccc1C | 8.82 |
| CCCSc1nnc2n(C)c(=O)c3c4c(sc3n12)CCC4 | -71.5 |
